Measured values as given in the supplement of paper PMC6555819.

Key:
Assay in all cases: PBM binding z-score (relative to random genomic background probes); higher = stronger binding; sequences stand for … in GC…GCGATTGACAGCGTAGAATGAAGG
[1] = tested on: FXR:RXRa (NR concentration 270 nM, RXRa partner concentration 90 nM)
Method in brief: (§1)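 On custom Agilent 4×180K arrays, double-stranded probes with 34-nt variable regions carried direct-repeat seeds, single-nucleotide variants, half-site ablations or random human genomic background. Ligand-free nuclear receptor dimers were applied for 1 h, and binding was read with antibodies against each partner (one per run). Binding z-scores come from regression-normalized fluorescence, with the random background probes as reference.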

[2] = tested on: LXRa:RXRa (NR concentration 270 nM, RXRa partner concentration 90 nM)
Method in brief: as §1

[3] = tested on: LXRa homodimer (NR concentration 270 nM)
Method in brief: as §1

[4] = tested on: LXRb:RXRa (NR concentration 270 nM, RXRa partner concentration 90 nM)
Method in brief: as §1

[5] = tested on: LXRb homodimer (NR concentration 270 nM)
Method in brief: as §1

[6] = tested on: PPARa:RXRa (NR concentration 270 nM, RXRa partner concentration 90 nM)
Method in brief: as §1

[7] = tested on: PPARg:RXRa (NR concentration 180 nM, RXRa partner concentration 90 nM)
Method in brief: as §1

[8] = tested on: PPARg:RXRa 270nM:90nM, anti-RXR (NR concentration 270 nM, RXRa partner concentration 90 nM)
Method in brief: as §1

[9] = tested on: PPARg:RXRa 30nM:10nM, anti-RXR (NR concentration 30 nM, RXRa partner concentration 10 nM)
Method in brief: as §1

[10] = tested on: PPARg:RXRa 90nM:30nM, anti-RXR (NR concentration 90 nM, RXRa partner concentration 30 nM)
Method in brief: as §1

Sequence	PBM binding z-score [1]	PBM binding z-score [2]	PBM binding z-score [3]	PBM binding z-score [4]	PBM binding z-score [5]	PBM binding z-score [6]	PBM binding z-score [7]	PBM binding z-score [8]	PBM binding z-score [9]	PBM binding z-score [10]
TAGCCTAGGTCATGGGCCAGAATACCACGCGAAC	4.31	3.48	0.271	2.33	-0.281	4.2	3.64	3.63	0.806	2.68
GCGACTGGGGCATCAGCAGGTGACCATAACTTAA	-0.501	-0.679	-0.385	0.223	-1.22	0.831	0.922	0.832	-0.507	-0.0151
AGAACGAGGGCACGCTGAGTTGACAGCAGAGTAG	0.953	0.796	-0.526	0.312	-1.2	2.46	2.25	1.73	0.191	0.731
CAGACAGGGTCAGCTAGGCCAGAGTAGGGACGGC	4.38	2.22	-0.426	1.75	-0.493	4.34	2.66	2.47	0.42	1.51
ATCTCTAGGTAAAAGTTCAGTGGATCCCGAGGAT	1.06	1.66	1.37	1.03	1.11	4.09	7.94	7.5	7.58	8.5
ACTCGCAGGACAAAGGTCAGAGCTACGCCAGTGA	3.77	4.15	1.13	3.23	0.178	4.75	7.12	6.87	5.49	6.99
CCAGACAGGTGAGAAGGTATCTCAGCCTCGATTA	-0.148	-0.116	0.0657	-0.418	-0.551	0.0664	0.278	-0.0698	-0.296	-0.148
ATCGAAAGGTCGAGGTGAATATAGAGAAAGGGAA	4.19	3.5	0.21	2.79	0.889	4.65	3.91	3.97	1.51	2.95
CCTTACGGGTCACTCCAGGTTATAGCGTCGGAGT	5.26	7.75	1.89	5.52	0.0674	4.65	3.13	3.94	1.17	2.7
TCTGCTAGGTCAGTTGGTGAGCTAACGAGCTGCC	0.898	0.467	-0.796	-0.0479	0.264	0.853	-0.0831	1.38	1.18	1.13
AGAACGAGGGCACGCTGAGTTGATAGCTGAGTAG	0.863	0.607	-0.912	0.017	-0.95	2.18	2.08	1.87	0.18	1.06
AGAATGAGGTTACCAAAGATCGGGGAAACGCTTG	1.75	4.95	-0.394	2.39	-0.29	3.28	2.29	2.42	0.813	1.48
TCTCGGAGGACACGAAGGTCTGAGCTTTCCAGAG	-0.23	-0.358	-1.07	-0.541	-1.44	0.131	-0.309	0.641	1.91	1.38
ACAGACAGGGGATGAAGGTAACTCAGGCTATCAT	0.0429	-0.217	-0.0262	0.454	0.563	0.414	0.8	-0.0093	-0.0639	-0.0825
CCTTACGGGTCACTCCAGGTTATAGAATCGGAGT	5.18	7.67	1.89	5.43	0.287	4.4	3.31	3.8	1.18	2.56
CCGACTGTGGCAAAGGTTACCATACTCAGTACGA	0.857	1.38	0.228	1.73	-0.558	4.03	8.41	7.91	6.78	8.43
TTACCAAGGTGAAAGGTCGATGATGCACGCCTTG	3.03	2.42	-0.187	2.14	-0.613	4.95	8.4	7.54	6.44	7.87
AGTCAAAGTCCACTAGGTAACGTAAGATTCAGCT	-0.195	-0.249	-0.162	-0.0956	0.0347	0.0628	0.58	0.278	0.0579	0.146
AATACAGGTTCACTAGGCCAGAGTAGGTACGAAT	1.7	2.58	0.711	1.5	0.333	3.19	3.24	2.98	0.739	1.97
TCATATAGGTAAATGCTATGTGAAAGTCCGATCT	0.801	0.648	0.000605	0.522	-0.0167	1.13	1	2.16	3.62	3.03
CGTCCAAGGTCAAAGGAGGTCAGTGAAGACAGAT	7.79	7.44	4.18	5.88	1.51	6.08	5.84	5.46	2.75	4.81
TCTAGCAGGCCTGAGGGTCACTCAAGAGGTACGG	1.03	1.18	-0.547	1.32	-1.24	2.38	0.588	1.57	1.62	1.44
AGAATGAGGTTATACCTAGATCAGGGAAGAAAGT	1.65	1.87	-0.0251	1.31	-0.249	3.15	1.77	1.63	0.532	1.09
TAGCCTAAGTCATTCAGGGGCCAGTATAGAAAGC	0.125	-0.0745	-0.319	0.338	-0.276	0.0691	0.0111	0.16	-0.308	-0.241
GTACCAAGGTTAATAGGTCGTTGATGAGTAGGCG	2.13	1.67	0.289	1.34	-0.213	3.18	3	3.43	1.01	2.5
